Only some compounds are listed: those with a hit (about 0.86% of all), similar ones and a draw of the others.
GLS inhibitor: glutaminase GLS (human) inhibition. GLS enzymatic activity, qHTS titration. AID 624170. 0.21% of 410,000 active. Potency, µM (doses to about 45.5 µM), inactives show at the top dose activity change, negative = inhibition, hits mostly inhibitors; further: on the % scale 0 is the no-effect control and ±100 the full control effect
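Human kidney-isoform GLS in 45 mM KH2PO4 pH 8.2, 0.02% Tween-20, with compound, started with 1mM L-Glutamine (added stock). Glutamate oxidase/HRP/Amplex red coupled fluorescence read at start and after 30 min at RT.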
PGK inhibitor: T. brucei PGK inhibition. P07378. PGK/GAPDH coupled, Kinase-Glo luminescence, 60 min. Potency, µM (doses to about 57.5 µM), for inactives: top-dose activity change, negative = inhibition, most hits filed as inhibitors. 0.043% of 380,000 active; further: on the % scale 0 is the no-effect control and ±100 the full control effect; nearly all actives have a fitted effect of over 60% in size
Target sequence (P07378 whole entry, looked up): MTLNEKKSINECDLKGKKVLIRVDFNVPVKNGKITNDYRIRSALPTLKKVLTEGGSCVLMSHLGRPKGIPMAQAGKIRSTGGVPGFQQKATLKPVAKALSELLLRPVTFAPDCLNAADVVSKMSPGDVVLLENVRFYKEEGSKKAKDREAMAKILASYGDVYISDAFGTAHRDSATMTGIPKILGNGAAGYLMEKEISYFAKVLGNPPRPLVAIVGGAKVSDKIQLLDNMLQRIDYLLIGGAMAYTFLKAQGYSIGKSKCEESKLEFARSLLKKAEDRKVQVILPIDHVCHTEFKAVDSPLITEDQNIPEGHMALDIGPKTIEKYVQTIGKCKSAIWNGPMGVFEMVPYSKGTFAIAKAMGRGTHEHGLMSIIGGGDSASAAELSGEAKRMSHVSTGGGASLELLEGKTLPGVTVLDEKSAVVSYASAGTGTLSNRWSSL
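Luminescent ATP detection (Kinase-Glo Plus) follows a 60-minute room-temperature incubation, with wells lacking PGK as controls. Buffer: 100 mM TEA (pH 7.6), 5 mM MgCl2, 0.01% Tween-20. Coupling enzyme GAPDH (100 nM final) supplies unstable 1,3-BPG in-well.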
APEX1 inh: blocks human APE1 abasic DNA cleavage | AID 2517 | Potency, µM (titrated, usually from 65.8 µM), without a hit: at the top dose activity change, negative = inhibition, usual class: inhibitors | recombinant APE1, TAMRA/BHQ-2 abasic DNA cleavage fluorescence | 0.35% of 350,000 active;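 further: plate controls were vehicle for no effect and reference inhibitor for full effect; nearly all actives have a fitted effect of over 55% in size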
Target sequence (P27695 whole entry, looked up): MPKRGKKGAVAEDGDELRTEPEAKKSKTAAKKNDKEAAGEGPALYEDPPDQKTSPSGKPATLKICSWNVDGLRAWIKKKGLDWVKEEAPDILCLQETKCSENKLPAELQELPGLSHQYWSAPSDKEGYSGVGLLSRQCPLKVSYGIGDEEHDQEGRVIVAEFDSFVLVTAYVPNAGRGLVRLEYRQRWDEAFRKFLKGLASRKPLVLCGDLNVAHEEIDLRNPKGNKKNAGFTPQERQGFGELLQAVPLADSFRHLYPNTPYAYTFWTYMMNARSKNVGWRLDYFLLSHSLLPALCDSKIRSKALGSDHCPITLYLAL
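Measures dequenching upon AP-site incision of a 5'-TAMRA/3'-BHQ-2 THF-containing duplex, 50 nM; human APE1 0.75 nM after 15 min room-temperature exposure to compound; kinetic three-point read at one-minute spacing.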
RECQ1 helicase: inhibitors of human RECQ1 DNA helicase. Potency, µM (series often up to 57.3 µM), for inactives: top-dose activity, negative = inhibition, hits mostly inhibitors. 0.54% of 240,000 active. RECQ1 DNA unwinding, red fluorescence kinetic read. P46063;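 further: plate controls were vehicle for no effect and no enzyme for full effect; nearly all actives have a fitted effect of over 30% in size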
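50 nM RECQ1T1 preincubated 15 min with compound in Tris pH 8.0 buffer with MgCl2, DTT, Tween-20 and 2.5 ug/ml poly(dI-dC); started with 200 nM TAMRA/BHQ-2 forked duplex and 2 mM ATP. Unwinding read as fluorescence (525/598 nm), two reads 2 h apart.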
BLM helicase inh: Bloom syndrome helicase (human) inhibition. P54132. recombinant BLM DNA unwinding, fluorescence dequenching. Potency, µM (series often up to 56.1 µM), for the others: at the top dose activity change, negative = inhibition, actives largely listed as inhibitors. 0.2% of 350,000 active;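 further: plate controls were vehicle for no effect and no enzyme for full effect; nearly all actives have a fitted effect of over 35% in size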
FEN1 inh-1: human FEN1 inhibition; P39748; Recombinant FEN1 flap cleavage, fluorescence, 15 min; Potency, µM (highest dose often 114 µM), for inactives: at the highest dose activity change, negative = inhibition, hits mostly inhibitors; 0.35% of 390,000 active; AID 588795; further: on the % scale 0 is the no-effect control and ±100 the full control effect; nearly all actives have a fitted effect of over 65% in size
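Steps: FEN1 (10 nM) dispensed; compound added by pin tool; 15 min at room temperature; substrate added to 50 nM final; reads at 0 min and 15 min; data normalized and fitted (four-parameter Hill).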
FEN1 inh-2: confirmation of human FEN1 inhibitors. shares compounds with FEN1 inh-1. FEN1 flap cleavage, TAMRA/BHQ2 fluorogenic DNA substrate. Potency, µM, usual class: inhibitors. 79% of 880 active. AID 720498; further: nearly all actives have a fitted effect of over 60% in size
* marks the source's active call; other numbers are inactive results; i = inactive; ? = inconclusive; nt = not tested or not shown. The call rests on the fitted dose curve; in most records, active means well fitted curve in the direction sought with a large enough effect; inconclusive means small, poorly fitted or top-dose-only effect, or another doubt; inactive means no such curve, though single readings can be large; an effect the other way counts as inactive or inconclusive. Potency means the concentration at half of the fitted maximal effect.

SMILES | GLS inhibitor | PGK inhibitor | APEX1 inh | RECQ1 helicase | BLM helicase inh | FEN1 inh-1 | FEN1 inh-2
Oc1ccc(C2=Nn3c(nnc3-c3ccco3)SC2)cc1O | ? | ? | -1.5% | 3.0% | ? | 50.1µM* | 42.6*
O=C(OCCc1ccccc1)c1cc(O)c(O)c(O)c1 | 6.6% | -12.6% | -8.5% | nt | nt | 39.8µM* | 37.9*
CC(=O)Nc1ccc(C=NNc2ccc(S(=O)(=O)Nc3ccccc3C(=O)O)cc2[N+](=O)[O-])cc1 | ? | -9.3% | -4.1% | nt | nt | 50.1µM* | 84.9*
O=C1Nc2ccccc2C1C(C[N+](=O)[O-])c1ccccn1 (stereo unspecified) | 2.4% | nt | -7.7% | nt | -10.2% | ? | 9.53*
CC(C)(C)n1ncc2c(=O)n(Cc3ccc(Cl)cc3C(F)(F)F)cnc21 | nt | nt | -2.9% | nt | nt | 6.8% | nt
Cn1cc(/C=C/c2cc[n+](C)cc2)c2cc(F)ccc21 | -16.7% | 0.0% | 22.5% | nt | 85.3% | 44.7µM* | 37.9*
CCc1ccc(NC(=O)CSc2nnc(-c3nonc3NC(C)=O)n2-c2ccccc2)cc1 | 5.4% | i | nt | nt | -8.6% | -18.9% | nt
NS(=O)(=O)c1ccc(N/N=C/c2ccc(C(=O)O)cc2)c([N+](=O)[O-])c1 | 3.4% | -7.0% | 8.7% | i | -3.3% | 0.8% | nt
Nc1ccc2cc3[nH]c4cc(N)ccc4c3nc2c1 | -1.3% | -14.2% | nt | nt | nt | 11.2µM* | 12*
COc1cccc2c1C(=O)c1c(O)c3c(c(O)c1C2=O)CC(O)(C(=O)CO)CC3OC1CC(N(C)C)C(O)C(C)O1 (stereo unspecified) | 17.2% | -14.2% | nt | nt | nt | 17.8µM* | 33.8*
O=C(O)c1ccccc1NS(=O)(=O)c1ccc(N/N=C/c2cccc(O)c2O)c([N+](=O)[O-])c1 | 6.8% | 8.91µM* | nt | nt | nt | 39.8µM* | 47.8*
Nc1ccc(/C=C/c2cccc3cccnc23)cc1 | nt | nt | nt | nt | nt | 0.0% | nt
O=C(O)c1ccc(CSc2nnc(-c3ccc([S+](=O)([O-])N4CCCC4)cc3)n2-c2ccccc2)cc1 | nt | nt | -19.7% | nt | nt | nt | nt
CCOc1cc(/C=C2\SC(=S)N(C(C(=O)O)c3ccccc3)C2=O)ccc1O (stereo unspecified) | ? | i | 12.1% | 6.7% | ? | ? | 84.9*
COCCNC(=O)C(=O)Nc1ccc2nc3n(c(=O)c2c1)CCCCC3 | -1.4% | -4.2% | nt | nt | 1.1% | 7.4% | nt
COc1ccc(CCNC(=O)Cn2cc(S(=O)(=O)Cc3cccc(Cl)c3)c3ccccc32)cc1OC | 1.2% | i | nt | nt | 0.8% | 13.0% | nt
O=S1(=O)CCOC[C@H](c2ccccc2)N1Cc1ccc(Cl)cc1Cl | nt | nt | nt | nt | nt | -27.0% | nt
NC[C@H]1O[C@H](O[C@H]2[C@H](O)[C@@H](O[C@H]3O[C@H](CO)[C@@H](O)[C@H](N)[C@H]3O)[C@H](N)C[C@@H]2N)[C@H](N)[C@@H](O)[C@@H]1O | nt | nt | 8.0% | nt | nt | nt | nt
COc1cc(C(C)=O)ccc1COc1ccc(C(=O)OCC(=O)NC(C)(C)C)cc1OC | 12.4% | 4.7% | -1.1% | -0.1% | -0.4% | -14.4% | nt
O=C(COc1ccccc1-c1ccccc1)N/N=C/c1cccc2ccccc12 | 1.0% | -0.5% | 4.4% | -19.7% | -15.2% | -9.8% | nt
CCN(CC)Cc1cc2[nH]c3c4ccc(Cl)cc4ncc3c2cc1OC | 0.6% | -3.4% | ? | i | 87.5% | 14.1µM* | ?
Cc1nc2ccc(C(=O)OC(C)C(=O)c3c(C)[nH]c4ccccc34)cc2nc1C (stereo unspecified) | nt | nt | nt | nt | nt | 1.1% | nt
CN(C)c1cccc(-c2nnc(SCC(=O)NCc3ccco3)n2C)c1 | nt | nt | nt | nt | nt | -19.1% | nt
Nc1nc2[nH]c(=S)[nH]c2c(=O)[nH]1 | nt | nt | nt | nt | nt | -1.1% | nt
Cn1c(=O)c(C(=O)Nc2ncccc2O)c(O)c2ccccc21 | 9.7% | i | 8.8% | i | -3.2% | 50.1µM* | 60.1*
SMILES | GLS inhibitor | PGK inhibitor | APEX1 inh | RECQ1 helicase | BLM helicase inh | FEN1 inh-1 | FEN1 inh-2
O=C(CSc1ncnc2sc3c(c12)CCCC3)c1ccccc1 | -0.7% | -8.7% | 0.5% | -1.1% | -0.8% | 16.4% | nt
O=C(O)C(c1ccccc1)N1C(=O)/C(=C\c2ccc(O)c(O)c2)SC1=S (stereo unspecified) | ? | ? | -37.6% | nt | 7.3% | ? | 30.1*
COc1cc(/C=N/NC(=O)c2cccc(C(=O)N/N=C/c3ccc(O)c(OC)c3)n2)ccc1O | 216.3% | -8.5% | -34.4% | nt | -18.0% | ? | 1.35*
CCN(CC)c1ccc(/C=C2\C=Cc3ccccc32)cc1 | nt | nt | nt | nt | nt | -22.0% | nt
CCOc1ccc(N2CC(c3nc4ccccc4n3CCCOc3ccccc3OC)CC2=O)cc1 (stereo unspecified) | -4.2% | -3.3% | nt | nt | -3.2% | 16.0% | nt
O=C(COc1cccc2ccccc12)N/N=C/c1ccccc1OCc1ccc(C(=O)O)cc1 | -12.4% | -18.4% | 5.5% | -1.0% | ? | ? | 84.9*
CCOc1cc(N2CCOCC2)c(OCC)cc1NC(=O)COC(=O)c1ccc([N+](=O)[O-])o1 | 49.0% | -11.9% | -23.8% | nt | nt | 28.2µM* | 8.49*
COc1ccc(C2=C(C(C)=O)Sc3nnc(-c4ccc(C)cc4)n3N2C(C)=O)cc1OC | 9.3% | 9.5% | nt | nt | -12.3% | 5.2% | nt
CC(=O)c1cccc(Nc2ncnc3c2cnn3C)c1 | -9.5% | -0.4% | nt | nt | 2.5% | -9.8% | nt
O=C(NC1CC1)c1cc(-c2cccs2)on1 | nt | nt | 9.1% | nt | nt | nt | nt
Cc1cc(NC(=O)CSc2cn(CCNC(=O)c3ccccc3)c3ccccc23)no1 | 8.91µM* | 7.08µM* | -4.5% | -5.6% | -2.5% | 31.6µM* | 67.5*
CCCCn1c(N)c(N(CCC(C)C)C(=O)COC(=O)c2ccc([N+](=O)[O-])s2)c(=O)[nH]c1=O | 15.1% | 3.7% | -40.4% | nt | nt | -16.7% | 7.57*
Cc1nn(-c2cccc(Cl)c2)c2nc(-c3ccco3)cc(C(=O)O)c12 | ? | -11.6% | -4.4% | -26.3% | 5.0% | -0.3% | nt
Cc1cccc2nc(-c3cccc(NC(=O)c4ccc(Cl)cc4)c3)cn12 | -11.3% | -5.2% | ? | ? | ? | ? | 60.1*
CCCCC/C=C\C/C=C\C/C=C\C=C\C(O)CCCC(=O)O (stereo unspecified) | nt | nt | -0.4% | -0.1% | -4.9% | nt | nt
N#CNC(=O)c1ccc(-n2cccc2/C=C2\NC(=O)N(CC(=O)Nc3ccc(F)cc3)C2=O)cc1 | nt | nt | nt | nt | nt | nt | 33.8*
CCC(Sc1nc(-c2ccccc2)c(C#N)c(=O)[nH]1)C(=O)Nc1nnc(C)s1 (stereo unspecified) | 50.0% | -1.0% | -4.3% | 26.0% | 0.1% | ? | 47.8*
